The nature of test [1]: qHTS Screen of the MIPE 4.0 Collection Against Ewings Sarcoma (TC32) (AID 1259256). Also: nearly all actives have a fitted effect of over 45% in size. In short, it runs like this:
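CellTiter-Glo luminescence after 48 h compound exposure (titration) gave viability; percent activity used DMSO-treated cells as no inhibition and medium-only wells as full inhibition. Cells grown in RPMI/5% FBS, dosed 4 h post-seeding.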
(In general: In qHTS, concentration-response curves come from the screen itself.)

Test [2] in a line: NS1 protein of Zika virus - qHTS assay to identify small molecule inhibitors in human HEK 293 cells (AID 1347053). Also: nearly all actives have a fitted effect of over 55% in size. In short, it runs like this:
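Compound-treated (1 h pre-infection) HEK 293 cells infected with ZIKV MR766, MOI = 0.5; after 24 h at 37 C, NS1 read by TR-FRET; data normalized to uninfected and infected controls.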

A short description of test [3]: qHTS of pediatric cancer cell lines to identify multiple opportunities for drug repurposing: Primary screen for A673 cells (AID 1347092). Also: nearly all actives have a fitted effect of over 45% in size. In short, it runs like this:
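Cells are plated, rested 5 h, dosed by pintool, incubated 48 h, then lysed with CellTiter-Glo and read by luminescence. DMSO is the neutral control; bortezomib at 2.3 uM final is the positive control.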

Test [4] in a line: qHTS of pediatric cancer cell lines to identify multiple opportunities for drug repurposing: Primary screen for SK-N-MC cells (AID 1347093). In short, it runs like this: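 Metabolically active cells were quantified by ATP-dependent luminescence (CellTiter-Glo, 15 min at room temperature) following 48 h treatment. Cells had been plated at 500-1,000 per well and settled for 5 h beforehand.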

Test [5] in a line: qHTS of pediatric cancer cell lines to identify multiple opportunities for drug repurposing: Primary screen for NB-EBc1 cells (AID 1347095). In short, it runs like this:
(§1)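 Quantitative HTS format: each compound titrated (MIPE 11 points from 0.78 nM, NPC 8 points from 0.59 nM) onto cells plated 5 hours earlier. After 48 h at 37 degrees C, CellTiter-Glo luminescence was recorded.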

A short description of test [6]: qHTS of pediatric cancer cell lines to identify multiple opportunities for drug repurposing: Primary screen for U-2 OS cells (AID 1347096). Also: nearly all actives have a fitted effect of over 50% in size. In short, it runs like this: (§2)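 Cells (500-1,000/well) rested 5 h, then received compounds for 48 h; metabolically active cells were measured by CellTiter-Glo luminescence. Final concentrations spanned up to 46 µM (MIPE, 11-point) or 0.59 nM-46 µM (NPC, 8-point) in primary screens, 11-point in follow-ups.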

Test [7] in a line: qHTS of pediatric cancer cell lines to identify multiple opportunities for drug repurposing: Primary screen for SK-N-SH cells (AID 1347098). Also: nearly all actives have a fitted effect of over 65% in size. In short, it runs like this:
as §2

A short description of test [8]: qHTS of pediatric cancer cell lines to identify multiple opportunities for drug repurposing: Primary screen for SJ-GBM2 cells (AID 1347091). In short, it runs like this: (§3)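 Cell viability, CellTiter-Glo luminescence; 500-1,000 cells/well, 8- or 11-point titration, 48 h compound exposure at 37 degrees C, 5% CO2. Controls: DMSO neutral, bortezomib 2.3 µM final as positive.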

The nature of test [9]: qHTS of pediatric cancer cell lines to identify multiple opportunities for drug repurposing: Primary screen for BT-37 cells (AID 1347094). In short, it runs like this:
as §1

Test [10] can be described thus: qHTS of pediatric cancer cell lines to identify multiple opportunities for drug repurposing: Primary screen for Saos-2 cells (AID 1347097). Also: nearly all actives have a fitted effect of over 40% in size. In short, it runs like this:
as §1

A short description of test [11]: qHTS of pediatric cancer cell lines to identify multiple opportunities for drug repurposing: Primary screen for NB1643 cells (AID 1347099). Also: nearly all actives have a fitted effect of over 50% in size. In short, it runs like this: as §1
Test [12] is described as follows: qHTS of pediatric cancer cell lines to identify multiple opportunities for drug repurposing: Primary screen for LAN-5 cells (AID 1347100). In short, it runs like this:
as §2

Test [13] in a line: qHTS of pediatric cancer cell lines to identify multiple opportunities for drug repurposing: Primary screen for TC32 cells (AID 1347089). Also: nearly all actives have a fitted effect of over 60% in size. In short, it runs like this: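 Measured quantity: luminescence from CellTiter-Glo, reflecting metabolically active TC32 cells following 48 h of compound. Curves came straight from multi-point titrations, with 8 or 11 points in primary and 11 in confirmatory screening.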

Test [14] can be described thus: qHTS of pediatric cancer cell lines to identify multiple opportunities for drug repurposing: Primary screen for DAOY cells (AID 1347090). Also: nearly all actives have a fitted effect of over 55% in size. In short, it runs like this:
as §3

SMILES strings stand for the structures. Results filed as inconclusive are left out. The source made the active and inactive calls. Calls follow the shape of the dose curve; as a rule, active = well fitted curve in the direction sought with a large enough effect; inconclusive = small, poorly fitted or top-dose-only effect, or another doubt; inactive = no such curve, though single readings can be large; an effect the other way counts as inactive or inconclusive.
Potency is read from the fitted curve at half-maximal effect.

Regarding `N#Cc1c(C2CCNCC2)cc(-c2c(O)cccc2OCC2CC2)nc1N`, the Potency was 14800 nM (active) in test [1]; 18700 nM (active) in [3]; 1050 nM (active) in test [4]; 18700 nM (active) in [5]; 21500 nM (active) in [7]. Moreover, the Potency entry in test [2] and in test [6] was “inactive” throughout.

For the compound `CCOc1cc2ncc(C#N)c(Nc3ccc(OCc4ccccn4)c(Cl)c3)c2cc1NC(=O)C=CCN(C)C`, the Potency in test [1] is 2960 nM (active); in [8] it was 1180 nM (active); in test [3] it was 74.3 nM (active); in [4] it was 105 nM (active); in test [9] it was 1090 nM (active); in test [5], 332 nM (active). Besides, the Potency is 1180 nM (active) in [10], 121 nM (active) in [7], 590 nM (active) in test [11] and 1480 nM (active) in test [12]. The Potency result in test [2] is “inactive”.

With `FC(F)(F)c1ccc(Nc2nc3ccc(Oc4ccnc(-c5ncc(C(F)(F)F)[nH]5)c4)cc3[nH]2)cc1`, the Potency is 9350 nM (active) in test [1]; 18700 nM (active) in test [14]; 16600 nM (active) in test [8]; 14800 nM (active) in test [3]; 4180 nM (active) in test [4]; 13700 nM (active) in test [9]. Besides, the Potency in test [5] was 20900 nM (active); in [10], 7430 nM (active); in test [7] it was 5410 nM (active); in test [11] it was 16600 nM (active). Further, in [13], the Potency result was “inactive”.

For the compound `Cc1[nH]c(C=C2C(=O)Nc3ccccc32)c(C)c1CCC(=O)O`, the Potency is 235 nM (active) in test [1]; 7390 nM (active) in test [13]; 2960 nM (active) in test [14]; 935 nM (active) in test [8]; 1180 nM (active) in test [3]; 590 nM (active) in test [4]. In addition, the Potency is 863 nM (active) in test [9]; 148 nM (active) in test [5]; 3320 nM (active) in [10]; 541 nM (active) in test [7]; 3320 nM (active) in test [11]; 132 nM (active) in test [12]. The Potency entry in [2] is “inactive”.

`C[C@]12CCC(=O)C=C1[C@@H]1CC1[C@H]1[C@H]3[C@@H]4C[C@H]4[C@@]4(CCC(=O)O4)[C@@]3(C)CC[C@H]12` (stereo partly specified): the Potency result in [1], in test [2], in test [13], in test [14], in test [3] and in test [9] was “inactive” each time. Moreover, the Potency result in test [5], in test [6], in test [10], in test [7] and in test [11] was “inactive” throughout.

Turning to `COc1cccc2c1C(=O)c1c(O)c3c(c(O)c1C2=O)C[C@@](O)(C(=O)CO)C[C@@H]3O[C@H]1C[C@H](N)[C@@H](O)[C@H](C)O1`, the Potency was 4.2 nM (active) in test [1]; 296 nM (active) in test [2]; 658 nM (active) in [13]; 1870 nM (active) in test [14]; 264 nM (active) in test [8]; 372 nM (active) in test [3]. Further, the Potency in test [4] is 235 nM (active); in [9] it was 193 nM (active); in [5], 118 nM (active); in [10] it was 2350 nM (active); in test [11] it was 662 nM (active); in test [12] it was 118 nM (active).

Consider `CCOC(=O)N1CCN([N+]([O-])=NOc2ccc([N+](=O)[O-])cc2C#N)CC1`, for which the Potency in test [1] is 2640 nM (active); in test [2], 2960 nM (active); in test [13], 3700 nM (active); in test [3], 1180 nM (active); in test [4] it was 10500 nM (active); in test [9] it was 7690 nM (active). The values for the Potency in test [5], in [11] and in test [12] were 5260 nM (active), 3720 nM (active) and 4180 nM (active), respectively. In test [7], the Potency result is “inactive”.

Turning to `COc1cc([C@@H]2c3cc4c(cc3[C@@H](O[C@@H]3O[C@@H]5CO[C@@H](c6cccs6)O[C@@H]5[C@H](O)[C@@H]3O)[C@H]3COC(=O)[C@H]23)OCO4)cc(OC)c1O`, in test [1], the Potency result is “inactive”. Also, the Potency in [2] was 296 nM (active); in test [13] it was 208 nM (active); in [14], 372 nM (active); in [3], 372 nM (active); in test [4], 93.5 nM (active); in [9], 217 nM (active). The Potency in [5] was 37.2 nM (active); in test [6] it was 3720 nM (active); in test [10] it was 590 nM (active); in test [7], 5410 nM (active); in [11], 132 nM (active); in test [12] it was 37.2 nM (active).

Take `CNC(=O)c1ccc(Nc2cc(Nc3ccccc3S(=O)(=O)C(C)C)c3cc[nH]c3n2)nc1`: the Potency in test [1] is 935 nM (active); in [13], 2620 nM (active); in test [14] it was 14800 nM (active); in [8], 1050 nM (active); in test [3] it was 2350 nM (active); in [4] it was 743 nM (active). The Potency is 7690 nM (active) in test [9]; 1480 nM (active) in [5]; 18700 nM (active) in test [6]; 1660 nM (active) in test [10]; 4820 nM (active) in test [7]; 5260 nM (active) in test [11]. Besides, the Potency in test [12] is 93.5 nM (active).

Regarding `Oc1ccc(-c2ccc(-c3cc(Nc4cccc(CNC5CC5)c4)n[nH]3)cc2)c(O)c1`, the Potency in test [1] was 5900 nM (active); in test [2], 1180 nM (active); in [14] it was 14800 nM (active); in test [8] it was 1480 nM (active); in test [4] it was 372 nM (active); in [9], 5440 nM (active). In addition, the Potency was 2960 nM (active) in test [5], 5900 nM (active) in test [6] and 5900 nM (active) in test [10]. In addition, the Potency entry in [11] is “inactive”.

Consider `CN1CCc2c(c3ccccc3n2Cc2ccc(C(=O)NO)cc2)C1`, for which the Potency is 18700 nM (active) in test [1]; 3720 nM (active) in [14]; 23500 nM (active) in test [8]; 5900 nM (active) in [3]; 2960 nM (active) in test [4]; 30600 nM (active) in test [9]. In addition, the Potency in test [5] was 20900 nM (active); in [6] it was 23500 nM (active); in [10] it was 18700 nM (active); in test [7], 24100 nM (active); in test [11] it was 16600 nM (active); in test [12], 16600 nM (active).

Take `CCC(C(=O)O)C1CCC(C)C(C(C)C(O)C(C)C(=O)C(CC)C2OC3(C=CC(O)[C@@]4(CC[C@](C)(C5CC[C@@](O)(CC)C(C)O5)O4)O3)C(C)CC2C)O1` (stereo partly specified): the Potency in test [1] is 2640 nM (active); in [2] it was 1660 nM (active); in test [13] it was 5230 nM (active); in test [14] it was 11800 nM (active); in [8], 11800 nM (active); in test [3], 2350 nM (active). Besides, the Potency was 187 nM (active) in test [4]; 611 nM (active) in [9]; 296 nM (active) in [5]; 9350 nM (active) in test [10]; 12100 nM (active) in test [7]; 1660 nM (active) in [11]. For the same compound, the Potency in test [12] is 1050 nM (active).

The values are drawn from PubChem BioAssay (NCATS).
